# Source: PubChem BioAssay (Tox21)
# Inconclusive results are not listed. Entries that show only a call come without a potency. The source made the active and inactive calls. Unless noted, calls follow the shape of the dose curve; as a rule, active = well fitted curve in the direction sought with a large enough effect in the repeat runs; inconclusive = weak or mixed curves; inactive = no such curve, though single readings can be large; an effect the other way counts as inactive or inconclusive.
# Tests used:
# [1] = qHTS assay to identify small molecule antagonists of the glucocorticoid receptor (GR) signaling pathway - cell viability counter screen (AID 720693); also: nearly all actives have a fitted effect of over 55% in size; also: potency is read from the fitted curve at half-maximal effect
# [2] = qHTS assay for identifying genotoxic compounds that show differential cytotoxicity against isogenic chicken DT40 cell lines with known DNA damage response pathways - wild type cell line (AID 743012); also: nearly all actives have a fitted effect of over 60% in size; also: potency is read from the fitted curve at half-maximal effect
# Method in brief: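 Viability of DNA repair-proficient chicken DT40 cells was assessed by CellTiter-Glo luminescence following 40 h compound exposure at 37 C/5% CO2.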
# [3] = qHTS assay to identify small molecule antagonists of the androgen receptor (AR) signaling pathway - cell viability counter screen (AID 743033; also: nearly all actives have a fitted effect of over 45% in size; also: potency is read from the fitted curve at half-maximal effect)
# [4] = qHTS assay to identify small molecule antagonists of the androgen receptor (AR) signaling pathway using the MDA cell line - cell viability counter screen (AID 743041; also: nearly all actives have a fitted effect of over 45% in size; also: potency is read from the fitted curve at half-maximal effect)
# Method in brief: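 Using the breast carcinoma line MDA-kb2 AR-luc, test chemicals were co-incubated with R1881 for 16 h; CellTiter-Fluor reagent, added at 15.5 h, provided a fluorescence measure of live cells.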
# [5] = qHTS assay for identifying genotoxic compounds that show differential cytotoxicity against isogenic chicken DT40 cell lines with known DNA damage response pathways - Rev3 mutant cell line (AID 743014); also: nearly all actives have a fitted effect of over 55% in size; also: potency is read from the fitted curve at half-maximal effect
# [6] = qHTS assay for identifying genotoxic compounds that show differential cytotoxicity against isogenic chicken DT40 cell lines with known DNA damage response pathways - Rad54/Ku70 mutant cell line (AID 743015); also: nearly all actives have a fitted effect of over 60% in size; also: potency is read from the fitted curve at half-maximal effect
# [7] = molecular target: Androgen receptor (Homo sapiens) (UniProt P10275); assay: qHTS assay to identify small molecule agonists of the androgen receptor (AR) signaling pathway (AID 743036; active = well fitted activation curve with a large enough effect in the signal ratio in the repeat runs, with a control signal flat, not every such curve was filed as active; the % refers to the signal ratio; also: potency is read from the fitted curve at half-maximal effect)
# Method in brief: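 Beta-lactamase under UAS control, stably integrated in HEK293 GripTite cells, reports receptor activation. After 16 h compound treatment, cells received FRET substrate for 2 h at room temperature before fluorescence reading.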
# [8] = molecular target: Androgen receptor (Homo sapiens) (UniProt P10275); assay: qHTS assay to identify small molecule agonists of the androgen receptor (AR) signaling pathway using the MDA cell line (AID 743040; also: nearly all actives have a fitted effect of over 20% in size; also: potency is read from the fitted curve at half-maximal effect)
# Method in brief: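 Stable MMTV-luciferase reporter in MDA-kb2 cells; note the promoter carries GR as well as AR response elements. 16 h compound treatment, 37C, 0% CO2; ONE-Glo luminescence endpoint.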
# [9] = molecular target: Androgen receptor (Homo sapiens) (UniProt P10275); assay: qHTS assay to identify small molecule antagonists of the androgen receptor (AR) signaling pathway (AID 743035; active = well fitted inhibition curve with a large enough effect in the signal ratio in the repeat runs, not every such curve was filed as active; the % refers to the signal ratio)
# Method in brief: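 Reporter HEK293 cells were exposed to compounds and R1881 overnight (16 h, 37C); beta-lactamase activity was then quantified by FRET fluorescence.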
# [10] = molecular target: Androgen receptor (Homo sapiens) (UniProt P10275); assay: qHTS assay to identify small molecule antagonists of the androgen receptor (AR) signaling pathway using the MDA cell line (AID 743042; also: nearly all actives have a fitted effect of over 55% in size; also: potency is read from the fitted curve at half-maximal effect)
# Method in brief: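 Antagonist mode: compounds plus R1881 agonist added to MDA-kb2 AR-luc cells, incubated 16 h at 37C. Luciferase reporter luminescence quantified, with multiplexed CellTiter-Fluor readout for cell viability.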
# Androgen receptor (Homo sapiens), sequence (P10275 whole entry, looked up): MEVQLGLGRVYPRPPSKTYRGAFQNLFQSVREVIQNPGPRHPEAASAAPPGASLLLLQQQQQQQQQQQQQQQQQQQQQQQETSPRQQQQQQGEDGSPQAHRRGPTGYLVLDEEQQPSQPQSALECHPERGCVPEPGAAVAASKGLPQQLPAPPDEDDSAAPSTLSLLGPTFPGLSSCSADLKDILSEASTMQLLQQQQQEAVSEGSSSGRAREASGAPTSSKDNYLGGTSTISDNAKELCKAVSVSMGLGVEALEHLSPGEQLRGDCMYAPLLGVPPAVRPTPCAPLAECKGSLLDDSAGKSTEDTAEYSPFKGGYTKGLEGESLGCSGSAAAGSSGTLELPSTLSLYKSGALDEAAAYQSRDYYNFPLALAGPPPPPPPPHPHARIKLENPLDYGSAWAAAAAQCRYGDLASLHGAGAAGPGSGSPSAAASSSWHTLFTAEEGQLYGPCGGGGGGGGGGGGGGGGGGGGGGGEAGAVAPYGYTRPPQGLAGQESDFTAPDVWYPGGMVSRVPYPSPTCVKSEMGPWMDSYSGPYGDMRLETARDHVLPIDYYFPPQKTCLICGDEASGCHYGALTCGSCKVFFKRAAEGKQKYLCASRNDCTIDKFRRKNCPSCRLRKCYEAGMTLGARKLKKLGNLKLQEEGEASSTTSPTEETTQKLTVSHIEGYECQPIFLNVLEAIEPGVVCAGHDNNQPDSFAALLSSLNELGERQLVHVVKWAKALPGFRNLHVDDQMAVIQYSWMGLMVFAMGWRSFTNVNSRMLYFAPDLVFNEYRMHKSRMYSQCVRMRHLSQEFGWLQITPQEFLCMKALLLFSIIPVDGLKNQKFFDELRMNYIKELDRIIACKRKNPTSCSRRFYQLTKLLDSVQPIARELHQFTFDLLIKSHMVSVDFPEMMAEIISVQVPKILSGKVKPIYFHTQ
Structure (SMILES),Potency [1],Potency [2],Potency [3],Potency [4],Potency [5],Potency [6],Potency [7],Potency [8],Potency [9],Potency [10]
C#C[C@]1(O)CC[C@H]2[C@@H]3CCC4=CC(=O)CC[C@@H]4[C@H]3C(=C)C[C@@]21CC,inactive,29.8 µM (active),inactive,inactive,–,–,–,–,–,–
CC1=C[C@H](O)CC(C)(C)[C@H]1/C=C/C(C)=C/C=C/C(C)=C/C=C/C=C(C)/C=C/C=C(C)/C=C/C1=C(C)C[C@@H](O)CC1(C)C,inactive,–,inactive,inactive,18.8 µM (active),21.1 µM (active),inactive,inactive,–,–
Cc1cccc(C)c1N(CCCc1cccnc1)C(=O)C(C)N (stereo not given),inactive,–,inactive,inactive,inactive,inactive,inactive,inactive,inactive,inactive
Nc1nc(=O)n([C@@H]2CS[C@H](CO)O2)cc1F,inactive,–,inactive,inactive,inactive,inactive,–,–,–,–
COc1ccc2c(=O)c(C)c(-c3ccccc3)oc2c1CN(C)C,inactive,–,inactive,–,inactive,18.8 µM (active),inactive,inactive,inactive,inactive
CCNC(=O)[C@@H]1CCCN1C(=O)[C@H](CCCN=C(N)N)NC(=O)[C@H](CC(C)C)NC(=O)[C@@H](Cc1c[nH]c2ccccc12)NC(=O)[C@H](Cc1ccc(O)cc1)NC(=O)[C@H](CO)NC(=O)[C@H](Cc1c[nH]c2ccccc12)NC(=O)[C@H](Cc1cnc[nH]1)NC(=O)[C@@H]1CCC(=O)N1,19 µM (active),–,23.9 µM (active),11.9 µM (active),1.19 µM (active),1.06 µM (active),–,–,–,–
CCCN(CC)C(CC)C(=O)Nc1c(C)cccc1C (stereo not given),inactive,–,inactive,inactive,inactive,inactive,–,–,–,–
CNCC(O)c1ccc(OC(=O)C(C)(C)C)c(OC(=O)C(C)(C)C)c1 (stereo not given),inactive,12.7 µM (active),inactive,inactive,–,–,–,–,–,–
O=C(OC1C[C@@H]2CC3C[C@H](C1)N2CC3=O)c1c[nH]c2ccccc12 (stereo not given in full),inactive,26.6 µM (active),inactive,inactive,–,–,–,–,–,–
CCCCC[C@H](O)/C=C/[C@H]1[C@H](O)CC(=O)[C@@H]1CCCCCCC(=O)O,inactive,–,–,–,inactive,–,–,–,–,–
CC(C)NCC(O)COc1ccccc1-n1cccc1 (stereo not given),inactive,–,inactive,inactive,inactive,inactive,–,–,–,–
CC(C)CN(C[C@@H](O)[C@H](Cc1ccccc1)NC(=O)O[C@H]1CO[C@H]2OCC[C@H]21)S(=O)(=O)c1ccc(N)cc1,inactive,–,inactive,inactive,inactive,29.8 µM (active),–,–,–,–
C#CCOc1ccc2c(C)cc(=O)oc2c1,inactive,inactive,–,inactive,–,–,–,–,–,–
CCCCCCCCCCCCCCCCCC[N+](C)(C)CCC[Si](OC)(OC)OC,inactive,–,inactive,inactive,18.8 µM (active),10.6 µM (active),–,–,–,–
O=S(=O)(O)c1cc(O)c2c(N=Nc3ccc(Nc4ccccc4)c4c(S(=O)(=O)O)cccc34)cc(S(=O)(=O)O)cc2c1,inactive,–,inactive,–,11.9 µM (active),13.3 µM (active),inactive,inactive,inactive,16.8 µM (active)
O=C(OC[C@H]1O[C@](O)(COC(=O)c2cccnc2)[C@@H](OC(=O)c2cccnc2)[C@@H]1OC(=O)c1cccnc1)c1cccnc1,inactive,–,inactive,inactive,inactive,inactive,inactive,inactive,inactive,inactive
CC(=O)OC[C@H]1O[C@@H](O[C@H]2[C@H](O)[C@@H](OC(=O)c3ccccc3C(=O)O)[C@H](O)O[C@@H]2COC(C)=O)[C@H](O)[C@@H](OC(=O)c2ccccc2C(=O)O)[C@@H]1O,inactive,–,inactive,inactive,inactive,inactive,–,–,–,–
O=C(O)c1c(Cl)c(Cl)c(Cl)c(Cl)c1-c1c2cc(I)c(=O)c(I)c-2oc2c(I)c(O)c(I)cc12,inactive,–,inactive,24.8 µM (active),inactive,–,inactive,13.3 µM (active),inactive,inactive
COc1ccc(C(=O)Nc2ccccc2CCC2CCCCN2C)cc1 (stereo not given),inactive,–,–,inactive,inactive,inactive,–,–,–,–
O=P(O)(O)OC[C@H]1O[C@](O)(COP(=O)(O)O)[C@@H](O)[C@@H]1O,inactive,–,inactive,inactive,inactive,inactive,–,–,–,–
C/C1=C2N=C(/C=C3N=C(/C(C)=C4\[N-][C@@](C)([C@@H]5N=C1[C@](C)(CCC(=O)NCC(C)OP(=O)(O)O[C@H]1[C@@H](O)[C@@H](n6cnc7cc(C)c(C)cc76)O[C@@H]1CO)[C@H]5CC(N)=O)[C@@](C)(CC(N)=O)[C@@H]4CCC(N)=O)[C@@](C)(CC(N)=O)[C@@H]\3CCC(N)=O)C(C)(C)[C@@H]/2CCC(N)=O.CC(=O)O.[Co] (stereo not given in full),inactive,–,inactive,–,inactive,–,–,–,–,–
CN1CCc2c(c3ccccc3n2Cc2ccccc2)C1,inactive,–,inactive,inactive,inactive,–,–,–,–,–
C=C1c2c(Cl)ccc(O)c2C(O)=C2C(=O)[C@]3(O)C(O)=C(C(N)=O)C(=O)[C@@H](N(C)C)[C@@H]3[C@@H](O)[C@H]12,inactive,–,inactive,inactive,inactive,–,–,inactive,–,inactive

Structure (SMILES),Potency [1],Potency [2],Potency [3],Potency [4],Potency [5],Potency [6],Potency [7],Potency [8],Potency [9],Potency [10]
Cc1cccc(C)c1NC(=O)NC1=CCCN1C,inactive,–,inactive,inactive,–,inactive,inactive,inactive,inactive,inactive
CC(C)(C)NCC(O)CSc1nc(-c2ccc(C(N)=O)s2)cs1 (stereo not given),inactive,–,inactive,inactive,inactive,–,–,–,–,–
CC(C)(C)NC(=O)[C@H]1CC[C@H]2[C@@H]3CC=C4C=C(C(=O)O)CC[C@]4(C)[C@H]3CC[C@]12C,inactive,–,inactive,inactive,inactive,–,–,inactive,inactive,inactive
NCCCC[C@H](NC(=O)[C@@H]1CCCN1C(=O)[C@@H]1CSSC[C@H](N)C(=O)N[C@@H](Cc2ccccc2)C(=O)N[C@@H](Cc2ccccc2)C(=O)N[C@@H](CCC(N)=O)C(=O)N[C@@H](CC(N)=O)C(=O)N1)C(=O)NCC(N)=O,inactive,–,inactive,inactive,inactive,inactive,–,–,–,–
CCCC1C(=O)N2C(N(C)C)=Nc3ccc(C)cc3N2C1=O (stereo not given),inactive,–,inactive,inactive,inactive,inactive,–,–,–,–
CCN(CC)c1ccc(N=Nc2ccc(S(=O)(=O)N(C)C)cc2)c(S(=O)(=O)NCC[n+]2ccccc2)c1,inactive,–,inactive,inactive,inactive,–,inactive,inactive,inactive,inactive
CO[C@H]1O[C@@H]2O[C@@]3(C)CC[C@H]4[C@H](C)CC[C@@H]([C@H]1C)[C@@]24OO3,inactive,–,inactive,inactive,1.68 µM (active),0.668 µM (active),–,–,–,–
c1ccc2c(CCC3CCNCC3)c[nH]c2c1,inactive,–,inactive,inactive,29.8 µM (active),–,–,–,–,–
OC[C@H]1OC([S-])[C@H](O)[C@@H](O)[C@@H]1O.[Au+] (stereo not given in full),inactive,–,inactive,inactive,inactive,–,–,–,–,–
CN1C(=O)CN2CCc3ccccc3C2c2cc(Cl)ccc21 (stereo not given),inactive,–,inactive,inactive,inactive,–,–,–,–,–
CC(=O)OCC(=O)[C@@]12OC3(CCCC3)O[C@@H]1C[C@H]1[C@@H]3CCC4=CC(=O)C=C[C@]4(C)[C@@]3(F)[C@@H](O)C[C@@]12C,inactive,–,–,inactive,inactive,–,–,–,–,–
C#C[C@]1(O)CC[C@H]2[C@@H]3CCC4=C(CCC(=O)C4)[C@H]3CC[C@@]21C,inactive,–,inactive,inactive,inactive,–,–,–,–,–
CN1CCN(CCCN2c3ccccc3Sc3ccccc32)CC1,inactive,–,–,inactive,11.9 µM (active),13.3 µM (active),–,–,–,–
CC(C)C[C@H](NC(=O)[C@@H](Cc1c[nH]c2ccccc12)NC(=O)[C@H](Cc1ccc(O)cc1)NC(=O)[C@H](CO)NC(=O)[C@H](Cc1c[nH]c2ccccc12)NC(=O)[C@H](Cc1cnc[nH]1)NC(=O)[C@@H]1CCC(=O)N1)C(=O)N[C@@H](CCCN=C(N)N)C(=O)N1CCC[C@@H]1C(=O)NCC(N)=O,inactive,–,–,inactive,inactive,inactive,–,–,–,–
CCC(=O)OCC(=O)[C@@]1(OC(=O)CC)[C@H](C)C[C@H]2[C@H]3[C@H]([C@@H](O)C[C@@]21C)[C@@]1(C)C=CC(=O)C=C1C[C@H]3Cl,inactive,–,inactive,inactive,inactive,–,0.144 µM (active),0.0403 µM (active),inactive,inactive
O=C(OCCO)c1ccccc1O,inactive,–,inactive,inactive,inactive,inactive,–,–,–,–
CNc1cc(OC)c(C(=O)N[C@H]2CCN(Cc3ccccc3)[C@H]2C)cc1Cl,inactive,–,inactive,inactive,4.73 µM (active),8.41 µM (active),–,–,–,–
CCCCCCCN(CC)CCCC(O)c1ccc(NS(C)(=O)=O)cc1 (stereo not given),inactive,–,inactive,inactive,26.6 µM (active),26.6 µM (active),–,–,–,–
Cc1cc(Nc2ccccc2C(=O)O)ccc1Cl,inactive,–,inactive,inactive,29.8 µM (active),–,–,inactive,–,inactive
CCOC(=O)[C@H](CS)NCCN[C@@H](CS)C(=O)OCC,inactive,–,inactive,inactive,inactive,–,–,–,–,–
Oc1cc(O)cc(O)c1,inactive,–,inactive,inactive,inactive,–,–,inactive,inactive,inactive
Clc1ccc(COC(Cn2ccnc2)c2ccc(Cl)cc2Cl)c(Cl)c1 (stereo not given),inactive,–,inactive,inactive,11.4 µM (active),–,–,inactive,–,inactive
OCCN1CCN(CC/C=C2/c3ccccc3Sc3ccc(Cl)cc32)CC1,inactive,–,–,inactive,11.4 µM (active),–,inactive,inactive,inactive,inactive
